Data: PubChem BioAssay
“And” between values parts separate entries of the source, which are not always exact repeats. Equal entries are not always repeated. Inconclusive results are not listed. The source made the active and inactive calls. Unless noted, cut-off not given; nearly all actives show AC50 up to about 30 µM.

What was measured:
[1] = tested on: Aerobactin synthetase IucA (Klebsiella pneumoniae); experiment: inhibition of K. pneumoniae IucA enzyme – biochemical, Tocris library, absorbance (AID 1345561; call rule not given here;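 further: 100% = enzyme without compound and 0% = no enzyme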); conditions: purified IucA enzyme assay, absorbance (OD) read-out; stronger effect = lower value;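 tested at 8 µM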
[2] = viability loss in pontine glioma line – cell-based, JHH-DIPG-1, MIPE4.0, CellTiter-Glo, qHTS, dose response (AID 1347062; cut-off not given, nearly all actives have AC50 up to about 27 µM); conditions: JHH-DIPG-1 viability, CellTiter-Glo ATP luminescence
[3] = viability loss in pontine glioma line – cell-based, SU-DIPG-IV, MIPE4.0, CellTiter-Glo, qHTS, dose response (AID 1347063); conditions: CellTiter-Glo ATP luminescence;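 further: compound exposure lasted 48 hours before the viability readout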
[4] = viability loss in pontine glioma line – cell-based, SU-DIPG-XIII, MIPE5.0, CellTiter-Glo, qHTS, dose response (AID 1347064; cut-off not given, nearly all actives have AC50 up to about 23 µM;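 on AC50: cells exposed to compound for 48 hours before the viability read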); conditions: CellTiter-Glo ATP luminescence
[5] = viability loss in pontine glioma line – cell-based, SU-DIPG-XXV, MIPE5.0, CellTiter-Glo, qHTS, dose response (AID 1347065; cut-off not given, nearly all actives have AC50 up to about 26 µM;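 further: cells exposed to compound for 48 hours before ATP readout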); conditions: CellTiter-Glo ATP luminescence
[6] = growth inhibition of DIPG cells – cell-based, MIPE4.0 library, CellTiter-Glo luminescence, qHTS (AID 1347066); conditions: SU-DIPG-VI viability, CellTiter-Glo ATP luminescence;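 further: cells exposed to compound for 48 hours before readout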
[7] = JHH-DIPG-1 glioma cell viability, MIPE5.0 library, CellTiter-Glo luminescence, qHTS (AID 1347067; cut-off not given, nearly all actives have AC50 up to about 26 µM;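 further: cells exposed to compound for 48 hours before readout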); conditions: JHH-DIPG-1 glioma viability, CellTiter-Glo ATP luminescence
[8] = growth inhibition of DIPG cells – cell-based, MIPE5.0 library, qHTS (AID 1347068; cut-off not given, nearly all actives have IC50 up to about 30 µM); conditions: SU-DIPG-XXV viability
[9] = viability loss with induced miR-34 in A549 – imaging, A549 dox-inducible miR-34, nuclei and caspase counts, primary screen (AID 1347080;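 active means compounds whose cell count with miR-34 switched on is under 0.7 times the count with it off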); conditions: A549 miR-34 inducible, Hoechst nuclei count, 48 h
[10] = galactose survival enhancers in mitochondrial complex I cybrids – cell-based, galactose medium, ATP luminescence, primary screen (AID 1645843;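 active means z-score of at least 1.8 in each of two replicates, scored against plate mean and spread of sample wells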;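 further: positive z means more ATP and so rescue of galactose-driven cybrid death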); conditions: complex I mutant cybrid cells, 72 h, stronger effect = higher value
[11] = P. berghei load reduction in hepatocytes – cell-based, HepG2, luciferase luminescence, HepG2 viability, primary screen (AID 624349; in the data active means parasite load remaining mostly below about 12%, no sharp cut-off; inactive means mostly above about 10%;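 further: 100% = mean of DMSO negative control wells on the same plate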); conditions: P. berghei liver stage in HepG2, luciferase luminescence, concentration not given here; parasite load remaining: stronger effect = lower value; viability: measured here: HepG2 viability without parasites
[12] = tested on: Hepatitis C virus NS3 helicase; experiment: blockers of NS3h binding to ssDNA – biochemical, fluorescence polarization, LOPAC1280 library, primary screen (AID 687035; in the data active means inhibition above about 37%); conditions: Purified HCV NS3 helicase, Cy5-dT15 ssDNA binding fluorescence polarization; stronger effect = higher value; concentration not given here
[13] = compounds altering Cy5-DNA-NS3h complex signal – biochemical, LOPAC1280, artefact control for HCV NS3 helicase inhibitor project (AID 687037; call rule not given here); conditions: Cy5-DNA-NS3h complex fluorescence interference counterscreen
[14] = viability loss in pontine glioma line – cell-based, SU-DIPG-XIII, MIPE4.0, CellTiter-Glo, qHTS, dose response (AID 1347061; cut-off not given, nearly all actives have AC50 up to about 37 µM;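 further: cells exposed to compound for 48 hours before readout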); conditions: CellTiter-Glo ATP luminescence
[15] = MELAS cybrid and Rieske KO viability enhancers – cell-based, MELAS cybrids, Rieske KO mouse fibroblasts, CellTiter-Glo, primary screen (AID 1508586;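 active means mean z-score across replicates of 1.96 or higher in either the MELAS or the Rieske mutant cell line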;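 further: z relative to plate mean and SD of compound and empty wells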); conditions: low glucose
[16] = compounds altering HSF1 focus formation in cells – imaging, Selleck Cancer Library (AID 1347162; in the data active means plate-normalised HSF1 focus index below about 0.46); conditions: human cells, HSF1 nuclear foci imaging, at 10 µM; SSMD: measured here: HSF1 foci SSMD mean; cell count: measured here: cell number; plate-normalised HSF1 focus index: stronger effect = lower value
[17] = stronger effect = lower value, cell number ratio, induced over uninduced
[18] = measured here: relative caspase fold change +Dox/-Dox
[19] = measured here: total cells with miR-34 induction, stronger effect = lower value
[20] = measured here: total cells without miR-34 induction

SMILES: Clc1ccc(-c2nc3sccn3c2/C=N/OCc2ccc(Cl)c(Cl)c2)cc1
- remaining activity [1]: 112% (inactive)
- outcome [2]: inactive
- outcome [3]: inactive
- AC50 [4]: 20.9 µM (active)
- AC50 [5]: 23.5 µM (active)
- outcome [6]: inactive
- outcome [7]: inactive
- outcome [8]: inactive
- fold change [9, 17]: 0.906 (inactive) and 0.897 (inactive)
- fold change [9, 18]: 1.07 and 1.53
- cell count [9, 19]: 4600 and 7870
- cell count [9, 20]: 5080 and 8770
- z-score [10]: 0.06 (inactive)

SMILES: O=C1c2ccccc2-c2n[nH]c3cccc1c23
- parasite load remaining [11]: 34% (inactive)
- viability [11]: 81%
- inhibition [12]: 1% (inactive)
- fluorescence ratio (interference) [13]: 1 (inactive)
- remaining activity [1]: 103% (inactive)
- outcome [14]: inactive
- outcome [2]: inactive
- outcome [6]: inactive
- z-score ([15]; MELAS cybrid survival, CellTiter-Glo 48 h, stronger effect = higher value): -0.446 (inactive)
- z-score ([15]; Rieske KO mouse fibroblast survival, CellTiter-Glo 72 h): -0.381
- z-score [10]: 0.03 (inactive) and 0.085 (inactive)

SMILES: NC(=O)c1ccc(-c2nc(-c3ccc4c(c3)OCCO4)c(-c3ccccn3)[nH]2)cc1
- parasite load remaining [11]: 23.5% (inactive)
- viability [11]: 94.8%
- remaining activity [1]: 105% (inactive)
- outcome [2]: inactive
- AC50 [4]: 13.2 µM (active)
- outcome [6]: inactive
- AC50 [7]: 20.9 µM (active)
- outcome [8]: inactive
- fold change [9, 17]: 0.947 (inactive) and 0.907 (inactive)
- fold change [9, 18]: 1.17 and 1.19
- cell count [9, 19]: 6010 and 7770
- cell count [9, 20]: 6350 and 8570
- SSMD [16]: 3.6
- cell count [16]: 7030
- plate-normalised HSF1 focus index [16]: 1.22 (inactive)
- z-score [10]: -0.34 (inactive)

SMILES: N#C/C(=C(/N)Sc1ccc(N)cc1)c1ccccc1C(F)(F)F
- parasite load remaining [11]: 62.2% (inactive)
- viability [11]: 76.3%
- remaining activity [1]: 113% (inactive)
- AC50 [14]: 18.7 µM (active)
- outcome [5]: inactive
- outcome [6]: inactive
- outcome [8]: inactive
- fold change [9, 17]: 0.944 (inactive)
- fold change [9, 18]: 0.995
- cell count [9, 19]: 5510
- cell count [9, 20]: 5840
- z-score [10]: -0.775 (inactive)

SMILES: CC(C)C[C@@H](C(=O)N[C@H](C(=O)OC1CCCC1)c1ccccc1)[C@H](O)C(=O)NO
- remaining activity [1]: 125% (inactive)
- AC50 [3]: 16.6 µM (active)
- AC50 [6]: 23.5 µM (active)
- outcome [7]: inactive
- fold change [9, 17]: 1 (inactive)
- fold change [9, 18]: 1.24
- cell count [9, 19]: 7280
- cell count [9, 20]: 7280
- SSMD [16]: 3.49
- cell count [16]: 6800
- plate-normalised HSF1 focus index [16]: 1.19 (inactive)
- z-score [10]: 0.875 (inactive)

SMILES: COc1ccc(Nc2nccc(NCCO)n2)cc1
- remaining activity [1]: 124% (inactive)
- outcome [14]: inactive
- outcome [2]: inactive
- outcome [3]: inactive
- outcome [4]: inactive
- outcome [5]: inactive
- outcome [6]: inactive
- outcome [7]: inactive
- outcome [8]: inactive
- fold change [9, 17]: 0.983 (inactive) and 0.953 (inactive)
- fold change [9, 18]: 2.19 and 1.76
- cell count [9, 19]: 6220 and 9200
- cell count [9, 20]: 6320 and 9660
- z-score [10]: -0.315 (inactive)
